TMEM16A act: mouse TMEM16A channel activation, primary screen; Q8BHY3; HEK293 TMEM16A/YFP-H148Q/I152L, iodide quench fluorescence; active compounds read low; B-score at 10 µM; hit rate 0.3% among 340,000;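 active = fluorescence-ratio B-score plate-corrected deviation score at least 3 library SD below zero, with starting fluorescence score within 5 deviations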;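 also: channel opened by trigger with iodide after compound preincubation; score built on the fluorescence ratio of max minus min over baseline; more negative score means more quench and so TMEM16A activation or potentiation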
CHT block: inhibits the human high affinity choline transporter; Q9GZV3; CHT-expressing cells, membrane potential dye, choline response; active compounds read low; B-score at 10 µM; hit rate 0.86% among 310,000; AID 488975;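 active = B-score over 3 SD under the library average, and starting fluorescence ratio not unusually high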;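 also: choline stimulus applied at its EC90 after an EC20 pre-addition; B-score computed on integrated fluorescence ratio after choline addition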
Target sequence (Q9GZV3 whole entry, looked up): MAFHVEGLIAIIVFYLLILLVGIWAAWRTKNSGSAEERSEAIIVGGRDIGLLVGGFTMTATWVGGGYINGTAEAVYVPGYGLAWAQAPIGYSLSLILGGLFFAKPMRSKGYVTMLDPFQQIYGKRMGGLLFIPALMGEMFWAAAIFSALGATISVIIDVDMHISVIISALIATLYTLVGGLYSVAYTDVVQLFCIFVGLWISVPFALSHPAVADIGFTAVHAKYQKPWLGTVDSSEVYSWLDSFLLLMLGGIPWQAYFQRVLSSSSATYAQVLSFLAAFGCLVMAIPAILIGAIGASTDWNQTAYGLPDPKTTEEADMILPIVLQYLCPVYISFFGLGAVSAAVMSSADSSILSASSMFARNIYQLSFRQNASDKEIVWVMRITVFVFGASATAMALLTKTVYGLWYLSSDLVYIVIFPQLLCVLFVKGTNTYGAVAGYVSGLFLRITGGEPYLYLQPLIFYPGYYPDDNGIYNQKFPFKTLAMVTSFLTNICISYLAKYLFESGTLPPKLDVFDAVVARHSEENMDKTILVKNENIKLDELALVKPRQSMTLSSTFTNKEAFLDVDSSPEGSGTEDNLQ
CHT allo act: allosterically activates the human high affinity choline transporter; hit rate 0.49% among 310,000; B-score at 10 µM; Q9GZV3; CHT-expressing cells, membrane potential dye, choline EC20; active compounds read high; LV-AA mutant CHT in HEK293 cells; AID 488977;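 active = initial fluorescence not abnormally high and integrated response B-score, plate-corrected, over 3 SD above library mean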
TMEM16A inh: inhibitors of mouse TMEM16A calcium-activated chloride channel. normalized B-score (activity score, 25-100; higher = stronger inhibition) at 10 µM. hit rate 1.2% among 310,000. AID 588511. HEK293 TMEM16A/YFP iodide influx fluorescence, ionomycin. Q8BHY3;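 active = ratio plate-corrected score three or more library SD toward inhibition, starting fluorescence score within five deviations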;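 also: score derived from kinetic fluorescence span divided by baseline fluorescence per well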
TMEM16A reconf: TMEM16A (mouse) chloride channel inhibition, re-confirmation. shares compounds with TMEM16A inh. HEK293 TMEM16A/YFP-H148Q, iodide quench fluorescence; ionomycin added to raise cell calcium. inhibition, % at 10 µM. hit rate 39% among 2,300. AID 652189;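 active = mean duplicate percent inhibition, scaled so buffer wells are 0 and the reference blocker 100, over three buffer SD above buffer mean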
TMEM16A Ca cntr: counter-screen for TMEM16A inhibitors: effect on calcium mobilization; shares compounds with TMEM16A inh; TMEM16A/YFP HEK293, Fluo4 calcium mobilization; calcium response (% of ionomycin), % at 10 µM; hit rate 2% among 2,300; AID 652231;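 active = duplicate-averaged calcium signal over 20% of the ionomycin maximum, relative to buffer baseline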;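 also: each well's signal is peak minus trough fluorescence divided by its pre-addition baseline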
YFP-HEK293 quench: parental YFP-HEK293 iodide quench counter-screen activity; ionomycin; YFP ratio F(max-min)/F0 at 10 µM; 2,300 tested, under 10 active; shares compounds with TMEM16A inh;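 active = yellow fluorescent protein signal ratio exceeding the buffer control mean by over 5 SD of those controls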;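 also: ratio is mean of duplicate wells from kinetic YFP trace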
ClC-1 rat inh: selectivity of TMEM16A inhibitors: inhibition of rat ClC-1 chloride channel; 2,300 tested, under 10 active; shares compounds with TMEM16A inh; CHO ClC-1-YFP, iodide influx fluorescence quench; iodide control reads 0, buffer control 100; AID 652236; ratio percent, % at 10 µM;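 active = duplicate-mean ratio percent above the mean of iodide-only control wells, which defines zero, plus 5 of their SD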;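 also: higher percent means stronger block of ClC-1 iodide influx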
A number is an active result; i = inactive; nt = no result given. Rows were chosen to be rich in hits. Some 2.3% of all compounds tested hit in one or more screens of this group.

SMILES	TMEM16A act	CHT block	CHT allo act	TMEM16A inh	TMEM16A reconf	TMEM16A Ca cntr	YFP-HEK293 quench	ClC-1 rat inh
CC(C)CCN(C(=S)Nc1cccc(C(F)(F)F)c1)C(C)c1ccccn1 (stereo unspecified)	i	i	i	25	i	i	i	i
O=[N+]([O-])c1c(Nc2ccccc2O)ccc2nonc12	i	i	i	i	nt	nt	nt	nt
Cc1ccccc1OCc1nc(-c2ccc(NC(=O)c3ccco3)cc2)no1	i	i	i	25	i	i	i	i
CCn1cc(/C=C(\NC(=O)c2ccccc2Cl)C(=O)N2CCOCC2)c2ccccc21	i	i	i	i	nt	nt	nt	nt
CCN1CCN(CCCNC(=O)c2ccc(/C=C3/Sc4ccccc4N(Cc4ccccc4F)C3=O)cc2)CC1	i	i	i	i	25.0%	i	i	i
Cn1c(SCC(=O)c2cc(Cl)c(Cl)s2)nnc1-c1ccco1	i	i	i	i	nt	nt	nt	nt
Cc1ccc(C)c(NC(=O)CN(C)S(=O)(=O)c2cccc3cccnc23)c1	i	i	i	i	nt	nt	nt	nt
Cc1ccc(NC(=O)C(C)SCc2nc3sc(C)c(C)c3c(=O)[nH]2)nc1 (stereo unspecified)	i	i	i	i	nt	nt	nt	nt
O=C(N/C(=C\c1ccccc1)C(=O)N1CCOCC1)c1ccccc1Cl	i	i	i	i	nt	nt	nt	nt
Cc1ccc(NC(=O)C2CCN(S(C)(=O)=O)CC2)cc1C	i	i	i	i	nt	nt	nt	nt
COc1ccc(-c2c(C(F)(F)F)[nH]n3c(=O)cc(-c4ccccc4)nc23)cc1	i	i	i	100	49.0%	i	i	i
CC(=O)c1cccc(NS(=O)(=O)c2ccc(-c3cnc(C4CC4)o3)cc2)c1	i	i	i	25	16.5%	i	i	i
COc1ccc(C(=O)Nc2ccncc2)cc1[N+](=O)[O-]	i	i	i	i	nt	nt	nt	nt
CN(CC(=O)Nc1ccc(Cl)c(C(F)(F)F)c1)C(=O)Cc1n[nH]c(=O)c2ccccc12	i	i	i	100	26%	i	i	i
CN1CCCC1CCNc1ccc2sc3ccccc3c(=O)c2c1 (stereo unspecified)	i	i	i	i	i	i	i	i
Cc1nc(C)c(-c2csc(Nc3ccc(F)cc3)n2)s1	i	i	i	25	21%	i	i	i
COc1ccc(NC(=O)N2CCCC2)cc1OC	i	i	i	25	i	i	i	i
COc1ccc2[nH]c3c(N4CCN(Cc5ccc6c(c5)OCO6)CC4)ncnc3c2c1	i	i	i	i	nt	nt	nt	nt
Cc1nc(N)sc1-c1csc(Nc2ccc(Cl)cn2)n1	i	i	i	25	26.5%	i	i	i
CCn1nc(C)c(CNC(=O)c2cc(COc3ccc(F)cc3Cl)on2)c1C	i	i	i	25	24%	i	i	i
Cc1cc(C(=O)COC(=O)C2=COCCO2)c(C)n1-c1cccc(F)c1	i	i	i	i	nt	nt	nt	nt
CC1CCN(S(=O)(=O)c2ccc3c(c2)N(CC(=O)NCCCN2CCCCC2)C(=O)CS3)CC1	i	i	i	i	nt	nt	nt	nt
COc1ccc(NC(=O)Cn2nnc(-c3ccccc3NS(=O)(=O)c3ccccc3)n2)cc1	i	i	i	100	38%	i	i	i
O=C1N(Cc2ccc(F)cc2Cl)c2ccccc2C12OCCCO2	i	i	i	i	nt	nt	nt	nt
Cc1cccc(C(=O)OCC(=O)c2ccc(CC(=O)N3CCOCC3)s2)c1C	i	nt	nt	nt	nt	nt	nt	nt
SMILES	TMEM16A act	CHT block	CHT allo act	TMEM16A inh	TMEM16A reconf	TMEM16A Ca cntr	YFP-HEK293 quench	ClC-1 rat inh
CCOC(=O)C1(Cc2ccc(OC)cc2)CCN(C(=O)c2csc(C)n2)CC1	i	i	i	i	nt	nt	nt	nt
CC(CNS(=O)(=O)c1ccc2c(c1)CC(=O)N2C)c1ccccc1 (stereo unspecified)	i	i	i	i	nt	nt	nt	nt
COc1ccccc1N1CCN(C(=O)COc2ccc(C)cc2Br)CC1	i	i	i	100	i	22.5%	i	i
CCN(c1ccccc1)S(=O)(=O)c1cc(C(=O)Nc2cccc(Cl)c2)ccc1F	i	i	i	100	i	i	i	i
CCC1CCCCN1C1Sc2ccc(C(=O)OC)cc2NC1=O (stereo unspecified)	i	i	i	25	i	i	i	i
CCCCSc1ccc2nc(-c3ccc(C#N)cc3)cn2c1	i	i	i	100	16.0%	i	i	i
CC(Oc1ccc(C(=O)c2ccccc2)cc1)C(=O)Nc1ccc(S(N)(=O)=O)cc1 (stereo unspecified)	i	i	i	100	54%	i	i	i
O=C(NNS(=O)(=O)c1ccc(F)cc1)c1cc2ccccc2cc1O	i	i	i	100	24%	i	i	i
CCCCNC(=S)Nc1ccc(C(F)(F)F)cc1	i	i	i	100	40%	i	i	i
O=C(NCCN1CCCCCC1)C1CCCN1S(=O)(=O)c1cccc2nsnc12 (stereo unspecified)	i	i	i	i	nt	nt	nt	nt
COc1ccc(NC(=O)C(=O)c2cn(CC(=O)N3CCCC3)c3ccccc23)cc1	i	i	i	i	nt	nt	nt	nt
O=C(Nc1ccccc1Oc1cccnc1)C1CCCN(Cc2ccccc2O)C1 (stereo unspecified)	i	i	i	i	nt	nt	nt	nt
COc1cccc(C2=CC(c3cccc(OC)c3OC(F)F)n3nnnc3N2)c1 (stereo unspecified)	i	i	i	100	i	i	i	i
COC(=O)CCCCCN1C(=O)NC(c2ccccc2)C(C(=O)OCc2ccccc2)=C1C (stereo unspecified)	i	i	i	25	16%	i	i	i
O=C(Nc1cccc(C(F)(F)F)c1)c1cc[n+]([O-])cc1	i	i	i	100	i	i	i	i
CC(Oc1ccc(Br)cc1)c1nc2c3ccccc3nc(=S)n2[nH]1 (stereo unspecified)	i	i	i	25	33.0%	i	i	i
COc1ccc(CN2CCN(C3CCC3)CC2CCO)cc1C (stereo unspecified)	i	i	i	i	nt	nt	nt	nt
COc1ccc(C2CC(C(F)(F)F)n3nc(C(=O)O)c(Cl)c3N2)cc1OC (stereo unspecified)	i	i	i	i	nt	nt	nt	nt
O=[N+]([O-])c1ccc(C2=NN(CCO)C(=Nc3ccc(OC(F)(F)F)cc3)SC2)cc1	i	i	i	i	nt	nt	nt	nt
CN(Cc1nc(C(c2ccccc2)c2ccccc2)no1)CC1COCCO1 (stereo unspecified)	i	i	i	i	nt	nt	nt	nt
CCCCn1nc(-c2ccccc2)c2nc3ccccc3nc21	nt	i	i	i	nt	nt	nt	nt
Clc1nc(Nc2ccc(N3CCOCC3)cc2)c2ccccc2n1	i	i	i	i	nt	nt	nt	nt
COc1ccc(C(=O)c2sc(Nc3ccccc3)nc2C)cc1	i	i	i	i	i	i	i	i
CN(CC(=O)Nc1cccc(S(=O)(=O)N2CCCC2)c1)CC(=O)Nc1ccc(F)c(F)c1F	i	nt	nt	nt	nt	nt	nt	nt
Cc1cc(O)c(C=Nc2ccc(N3CCOCC3)cc2)c(C)c1Cl	i	i	i	i	nt	nt	nt	nt
Cc1cccc(C(CC(=O)N2CCCCC2)c2ccccc2)c1O (stereo unspecified)	i	i	i	i	nt	nt	nt	nt
